According to the supplement of paper PMC6853941:
Structures can show the parent of a compound that is named as a salt.

System: MCF10A
Assay: perturbation Mahalanobis distance of morphological profile vs DMSO controls (Mahalanobis distance (SD units)); higher = stronger morphological change, active = 7 or more
Settings: screen batch: Batch1_Mahalanobis_Distance; 72 h
Experimental: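 MCF10A cells were seeded onto drugs dispensed acoustically into 384-well plates, using one dose per drug chosen from its human peak plasma concentration, and incubated for 72 h at 37 °C. Cells were stained for DNA, tubulin and mitochondria and imaged; 78 CellProfiler features were extracted, plate-normalised and compared with DMSO wells.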

Structure (SMILES)	perturbation Mahalanobis distance
C[C@@H](NCCCc1cccc(C(F)(F)F)c1)c1cccc2ccccc12 [Cinacalcet] (0.4 µM)	2.7 (inactive)
C[C@@H]1CCC2[C@@H](C)[C@@H](O)O[C@@H]3OC4(C)CC[C@@H]1[C@@]23OO4 (stereo not given in full) [Dihydroartemisinin] (13.2 µM)	10.7 (active)
c1ccc(CC2=NCCN2)cc1 [Tolazoline] (25 µM)	2.21 (inactive)
CN(Cc1cnc2nc(N)nc(N)c2n1)c1ccc(C(=O)N[C@@H](CCC(=O)O)C(=O)O)cc1 [Methotrexate] (0.44 µM)	9.23 (active)
CC1(C)N=C(N)N=C(N)N1c1ccc(Cl)cc1 [Cycloguanil] (3.4 µM)	2.56 (inactive)
NS(=O)(=O)c1cc(Cl)c(Cl)c(S(N)(=O)=O)c1 [Dichlorphenamide] (214.8 µM)	2.6 (inactive)
CN(C)c1nc(N(C)C)nc(N(C)C)n1 [Altretamine] (98.9 µM)	2.75 (inactive)
CC[N+](C)(C)Cc1ccccc1Br [Bretylium Tosylate] (84.1 µM)	2.48 (inactive)
O=C1C(CCS(=O)c2ccccc2)C(=O)N(c2ccccc2)N1c1ccccc1 (racemic) [(+/-)-Sulfinpyrazone] (41.84 µM)	3.46 (inactive)
CC(=O)/C(C#N)=C(\O)Nc1ccc(C(F)(F)F)cc1 [Teriflunomide (A77 1726)] (66.9 µM)	4.02 (inactive)
CC1(C)C[C@@H]1C(=O)N/C(=C\CCCCSC[C@H](N)C(=O)O)C(=O)O [Cilastatin] (153.4 µM)	3.43 (inactive)
O=NN(CCCl)C(=O)NCCCl [Carmustine] (0.2 µM)	2.08 (inactive)
NCCCC(N)(C(=O)O)C(F)F (stereo not given) [Eflornithine] (319.5 µM)	2.24 (inactive)
CNC[C@H](O)c1ccc(O)c(O)c1 [Epinephrine] (27.3 µM)	2.67 (inactive)
Cc1nnc(C(=O)NC(C)(C)C2=N/C(=C(\O)NCc3ccc(F)cc3)C(=O)C(=O)N2C)o1 [Raltegravir] (22.5 µM)	6.75 (inactive)
CO[C@@H]1[C@@H](OC(N)=O)[C@@H](O)[C@H](Oc2ccc3c(=O)c(NC(=O)c4ccc(O)c(CC=C(C)C)c4)c(O)oc3c2C)OC1(C)C [Novobiocin] (90.8 µM)	5.81 (inactive)
CC(=O)NO [Acetohydroxamic Acid] (523.5 µM)	4.11 (inactive)
Nc1ccn([C@@H]2O[C@H](CO)[C@@H](O)[C@@H]2O)c(=O)n1 [Cytarabine] (10.3 µM)	12.2 (active)
NCCc1ccc(O)c(O)c1 [Dopamine] (2.5 µM)	4.23 (inactive)
N[C@@H]1CONC1=O [D-Cycloserine] (98 µM)	7.56 (active)

Same assay, conditions: screen batch: Batch2_Mahalanobis_Distance; 72 h

Structure (SMILES)	perturbation Mahalanobis distance
C[C@@H](NCCCc1cccc(C(F)(F)F)c1)c1cccc2ccccc12 [Cinacalcet] (0.4 µM)	2.58 (inactive)
C[C@@H]1CCC2[C@@H](C)[C@@H](O)O[C@@H]3OC4(C)CC[C@@H]1[C@@]23OO4 (stereo not given in full) [Dihydroartemisinin] (13.2 µM)	16.7 (active)
c1ccc(CC2=NCCN2)cc1 [Tolazoline] (25 µM)	2.33 (inactive)
CN(Cc1cnc2nc(N)nc(N)c2n1)c1ccc(C(=O)N[C@@H](CCC(=O)O)C(=O)O)cc1 [Methotrexate] (0.44 µM)	17.5 (active)
CC1(C)N=C(N)N=C(N)N1c1ccc(Cl)cc1 [Cycloguanil] (3.4 µM)	2.22 (inactive)
NS(=O)(=O)c1cc(Cl)c(Cl)c(S(N)(=O)=O)c1 [Dichlorphenamide] (214.8 µM)	4.41 (inactive)
CN(C)c1nc(N(C)C)nc(N(C)C)n1 [Altretamine] (98.9 µM)	3.12 (inactive)
CC[N+](C)(C)Cc1ccccc1Br [Bretylium Tosylate] (84.1 µM)	2.83 (inactive)
O=C1C(CCS(=O)c2ccccc2)C(=O)N(c2ccccc2)N1c1ccccc1 (racemic) [(+/-)-Sulfinpyrazone] (41.84 µM)	2.61 (inactive)
CC(=O)/C(C#N)=C(\O)Nc1ccc(C(F)(F)F)cc1 [Teriflunomide (A77 1726)] (66.9 µM)	2.47 (inactive)
CC1(C)C[C@@H]1C(=O)N/C(=C\CCCCSC[C@H](N)C(=O)O)C(=O)O [Cilastatin] (153.4 µM)	3.46 (inactive)
O=NN(CCCl)C(=O)NCCCl [Carmustine] (0.2 µM)	2.55 (inactive)
NCCCC(N)(C(=O)O)C(F)F (stereo not given) [Eflornithine] (319.5 µM)	2.74 (inactive)
CNC[C@H](O)c1ccc(O)c(O)c1 [Epinephrine] (27.3 µM)	2.89 (inactive)
Cc1nnc(C(=O)NC(C)(C)C2=N/C(=C(\O)NCc3ccc(F)cc3)C(=O)C(=O)N2C)o1 [Raltegravir] (22.5 µM)	4.95 (inactive)
CO[C@@H]1[C@@H](OC(N)=O)[C@@H](O)[C@H](Oc2ccc3c(=O)c(NC(=O)c4ccc(O)c(CC=C(C)C)c4)c(O)oc3c2C)OC1(C)C [Novobiocin] (90.8 µM)	6.6 (inactive)
CC(=O)NO [Acetohydroxamic Acid] (523.5 µM)	4.24 (inactive)
Nc1ccn([C@@H]2O[C@H](CO)[C@@H](O)[C@@H]2O)c(=O)n1 [Cytarabine] (10.3 µM)	17.9 (active)
NCCc1ccc(O)c(O)c1 [Dopamine] (2.5 µM)	4.04 (inactive)
N[C@@H]1CONC1=O [D-Cycloserine] (98 µM)	9.13 (active)
